Bioassay records as filed in PubChem BioAssay.
A selection: hits, their analogues and other compounds. The true share with any hit is near 10%.
G9a inh – blocks human histone lysine methyltransferase G9a; G9a H3K9 monomethylation, AlphaScreen, 2 h; AID 504332; actives 8.8% (n = 350,000); Q96KQ7; Potency, µM (top dose mostly 102 µM), inactives show top-dose activity, negative = inhibition, actives largely listed as inhibitors; note: potency is the fitted concentration of half-maximal effect; % is set by controls: 0 for no effect and ±100 for the full control effect; nearly all actives have a fitted effect of over 75% in size
Target sequence (Q96KQ7 913-1193 limits assumed): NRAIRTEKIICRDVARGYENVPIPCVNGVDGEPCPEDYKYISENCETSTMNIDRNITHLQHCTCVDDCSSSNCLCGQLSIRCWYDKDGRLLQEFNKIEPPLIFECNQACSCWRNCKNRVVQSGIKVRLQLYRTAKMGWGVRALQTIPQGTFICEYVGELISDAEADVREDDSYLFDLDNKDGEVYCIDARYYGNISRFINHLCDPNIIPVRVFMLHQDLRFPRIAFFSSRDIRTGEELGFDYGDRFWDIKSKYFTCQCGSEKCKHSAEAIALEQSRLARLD
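Using a bead-based AlphaScreen, monomethylated H3K9 product from 2 h room-temperature reactions (G9a 20 nM, peptide 500 nM, SAM 20 uM) was detected with 0.5 ug/mL rabbit anti-H3K9me1 antibody.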
BAZ2B block – inhibitors of human BAZ2B bromodomain | Q9UIF8 | AlphaScreen BAZ2B-H3K14Ac peptide displacement | Potency, µM (titrated, usually from 114 µM), inactives show at the highest dose activity change, negative = inhibition, most hits filed as inhibitors | actives 4.4% (n = 360,000); note: potency is the fitted concentration of half-maximal effect; % is set by controls: 0 for no effect and ±100 for the full control effect; nearly all actives have a fitted effect of over 60% in size
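Protein-peptide AlphaScreen: BAZ2B 50 nM, b-H3K14Ac 50 nM, 1x PBS pH 7.4 + 0.01% Tween-20. Preincubation 30 min RT; cpd 30 min RT (top 110 uM); beads 20 min RT, light-protected.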
CtBP-E1A inh – inhibitors of CtBP/E1A interaction; AlphaScreen GST-E1A/His-CtBP binding, 1536-well; active compounds read low; activity change, % (test concentration not listed); actives 0.49% (n = 340,000); in the data active = activity change below about -65%; inconclusive = mostly about -30% to -63%; note: % is set by controls: 0 for no effect and ±100 for the full control effect
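Steps: dispense buffer (Tris pH 8.0, NaCl 300 mM, TCEP 1 mM, BSA, Tween 20); add 5X protein mix (GST-E1A, His-CtBP, 125 nM each); pin 23 nL compound; 2 h at 37 °C, dark; add 5X beads (50 ug/mL); 1 h; read.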
Six1-Eya2 inh – inhibitors of human Six1/Eya2 interaction; actives 0.56% (n = 360,000); AlphaScreen GST-Six1/His-Eya2 binding, biochemical; active compounds read low; activity change, % (no concentration beside the values); Q15475+O00167; in the data active = activity change below about -65%; inconclusive = mostly about -30% to -63%; note: % is set by controls: 0 for no effect and ±100 for the full control effect
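Compounds are tested against tagged Six1 and Eya2 proteins bridged by glutathione donor and nickel acceptor beads; after a one-hour incubation at 37 °C without light, AlphaScreen emission is recorded.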
HP1b binding inh – inhibitors of HP1-beta chromodomain binding to methylated histone tails; P83916; AlphaScreen HP1-beta / biotin-H3K9me3 peptide binding; Potency, µM (titrated, usually from 114 µM), for inactives: at the highest dose activity change, negative = inhibition, most hits filed as inhibitors; actives 0.56% (n = 390,000); AID 540317; note: potency is the fitted concentration of half-maximal effect; nearly all actives have a fitted effect of over 70% in size
Target sequence (P83916 whole entry, looked up): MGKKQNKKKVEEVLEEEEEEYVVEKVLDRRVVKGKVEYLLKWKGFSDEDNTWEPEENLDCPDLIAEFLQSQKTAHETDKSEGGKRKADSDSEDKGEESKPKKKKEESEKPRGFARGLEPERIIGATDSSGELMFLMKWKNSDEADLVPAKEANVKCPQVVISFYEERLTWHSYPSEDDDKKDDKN
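AlphaScreen: HP1-beta (50 nM) preformed 30 min with biotin-H3(1-18)K9me3 peptide (50 nM) in PBS pH 7.4, 0.01% Tween-20. Compound added for 30 min at RT, then streptavidin donor/nickel chelate acceptor beads (10 ug/mL) for 30 min.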
JMJD2A Tudor inh – inhibitors of human JMJD2A Tudor domain | AID 504339 | Potency, µM (top dose mostly 114 µM), for the others: at the highest dose activity change, negative = inhibition, usual class: inhibitors | O75164 | actives 4.4% (n = 390,000) | AlphaScreen JMJD2A-Tudor / H3K4me3 peptide binding; note: potency is the fitted concentration of half-maximal effect; % is set by controls: 0 for no effect and ±100 for the full control effect; nearly all actives have a fitted effect of over 50% in size
The depositor's hits bear a star; ? = inconclusive; / = not tested or not shown; [ ] = another dose, or the depositor's remark. Unless noted, calls come from the whole dose curve; as a rule, active = well fitted inhibition curve with a large enough effect; inconclusive = small, poorly fitted or top-dose-only effect; inactive = no such curve, though single readings can be large or run the other way.

SMILES	G9a inh	BAZ2B block	CtBP-E1A inh	Six1-Eya2 inh	HP1b binding inh	JMJD2A Tudor inh
O=[N+]([O-])/C(C(Cl)=C(Cl)Cl)=C(/Sc1ccccc1)N1CCCCC1	/	35µM*	15	10	-36%	?
O=C(Nc1ccccc1C(=O)Nc1ccccc1)c1ccco1	12%	-2%	1	0	-19%	-10%
O=c1c(=O)n(-c2ccccc2)ccn1Cc1cccc(C(F)(F)F)c1	3%[59 µM]	-16%	/	/	34%	3%
CS(=O)c1ccccc1O (stereo not drawn)	12%[59 µM]	-15%	4	4	17%	-14%
O=C(Nc1nccs1)c1nc[nH]c1C(=O)N1CCN(c2ccccc2)CC1	/	/	-71*	-78*	74%	32µM*
CC(C)N(C(=O)Cn1cc(SCC(=O)Nc2ccccc2C(F)(F)F)c2ccccc21)C(C)C	-7%[59 µM]	-14%	/	/	49%	-12%
Cc1ccc(-c2csc3ncn(CC#N)c(=O)c23)cc1C	?	50µM*	-22	-11	?	50µM*
CC1=CC(C)(C)[N+](C)=CN1c1ccccc1	6.3µM*	-8%	4	9	5%	-9%
S=C(NCCc1ccccc1)NCCc1ccccc1	-1%[59 µM]	-7%	5	9	11%	-20%
COc1ccccc1NC(=O)CCN1CCCCC1	-48%[59 µM]	3%	/	/	13%	-12%
Cc1ccc(N2CCN(S(=O)(=O)c3ccc(F)c(C(=O)Nc4ccc(Cl)cc4Cl)c3)CC2C)cc1 (stereo not drawn)	-3%[59 µM]	-14%	/	/	6%	-33%
COc1cccc(-c2nnc(SCC(=O)N3CCCCC3)o2)c1	16µM*	-1%	/	/	15%	-9%
CCOc1ccc(C(=O)Nc2nnc(SCc3cc(=O)n4ccccc4n3)s2)cc1	9%[59 µM]	13%	/	/	22%[57 µM]	7%
Cc1c(-c2nc(-c3ccc4c(c3)OCO4)no2)nnn1-c1ccc(C(C)C)cc1	-4%[59 µM]	-1%	/	/	42%	4%
C=CCN(CC=C)C(=S)Nc1ccc2nsnc2c1	18µM*	-11%	/	12	34%	4%
COc1ccc(-n2c(SCC(=O)N3CCC(C)CC3)nc3c([nH]c4ccccc43)c2=O)cc1	4%[59 µM]	6%	/	/	13%[57 µM]	-2%
COC(=O)c1ccc(-n2c(C)cc(C(=O)COC(=O)CNS(=O)(=O)c3ccc(C)cc3)c2C)cc1	?	-34%	-18	-16	-13%	22µM*
CC1CCN(C(=O)CSc2nnc(Cc3cccn3C)n2-c2ccc(F)cc2)CC1	?	-34%	-2	-7	-11%	?
COC(=O)c1ccc(C)c(NC(=O)c2nn(C)c(=O)c3ccccc23)c1	-2%	-2%	2	0	23%	-15%
Cc1ccc(S(=O)(=O)c2nc(-c3ccco3)oc2SCC(N)=O)cc1	?	-10%	-2	-13	-25%	-24%
COc1cc2c(cc1OC)C1(Nc3c-2c(Cc2ccccc2)nn3-c2ccccc2)C(=O)Nc2ccccc21 (stereo not drawn)	40µM*	50µM*	-11	-8	-27%	?
O=C(CCO)c1ccc(O)cc1	?	13µM*	-2	?	?	20µM*
CCc1nc(SCc2cc(=O)c3cc(F)ccc3[nH]2)n[nH]1	7%[59 µM]	10%	/	/	17%[57 µM]	-13%
NC(=O)Cn1c(=O)n(Cc2ccco2)c(=O)c2c3c(sc21)CCCCC3	20µM*	?	-15	-25	-45%	56µM*
CCC(=O)N1CCc2cc(S(=O)(=O)NCCC(=O)Nc3ccc(C)cc3C)ccc21	-1%[59 µM]	/	/	/	35%	-6%
SMILES	G9a inh	BAZ2B block	CtBP-E1A inh	Six1-Eya2 inh	HP1b binding inh	JMJD2A Tudor inh
COc1ccc(NC(=O)CSc2ccccn2)cc1OC	-45%[59 µM]	-12%	-4	6	27%	-4%
Cc1ccccc1CNC(=O)c1sc2ncnc(N(C)C3CCCCC3)c2c1C	8%[59 µM]	2%	/	/	36%	-17%
CCC(C(=O)Nc1cc(OC)cc(OC)c1)n1nc(-c2ccc(C)c(C)c2)ccc1=O (stereo not drawn)	?	?	/	/	-2%	-36%
COC(=O)c1ccc(NC(=O)CN2CCN(S(=O)(=O)c3cc(Cl)ccc3OC)CC2)cc1	35µM*	3%	-5	-12	22%	-9%
COc1ccccc1C(=O)Oc1c(Sc2ccccc2)c(C)nn1C(C)(C)C	55%[59 µM]	24%	/	/	62%	23%
COc1cc(C2C=C(Nc3ccccc3)C(=O)N2c2ccccc2)ccc1O (stereo not drawn)	50µM*	?	-23	-7	-3%	?
O=C(CN1C(=O)S/C(=C\c2ccc(-c3cc(C(=O)O)ccc3Cl)o2)C1=O)Nc1ccc2c(c1)OCO2	?	8.9µM*	/	/	/	/
O=C(Cc1ccc(Cl)cc1)Nc1ccc(N2CCN(C(=O)c3ccco3)CC2)cc1	7.9µM*	-31%	-10	-15	-15%	25%[11.4 µM]
O=C(NCCS(=O)(=O)N1CCN(c2ccccc2F)CC1)c1ccccc1C(F)(F)F	14%[59 µM]	-2%	/	/	18%[57 µM]	-22%
O=C(c1ccc2c(c1)N(Cc1ccccc1)C(=O)c1ccccc1S2=O)N1CCC(Cc2ccccc2)CC1 (stereo not drawn)	-20%[59 µM]	-22%	/	/	20%	-25%
CC(=O)Nc1ccc(Nc2nc3ccc(Cl)cc3n3cnnc23)cc1	-4%[59 µM]	1%	/	/	30%	8%
Cc1ccc(CSCC2Nc3ccc(C(=O)N4CCN(c5cccc(C)c5)C(C)C4)cc3NC2=O)cc1 (stereo not drawn)	7.1µM*	-30%[57.1 µM]	/	/	/	/
C#CCOCCOCCOCCNc1nc(N2CCN(C(=O)[C@H](CO)n3cc([C@@H](N)C(C)C)nn3)CC2)nc(N2CCN(C(=O)[C@H](CCCCN)n3cc([C@@H](N)[C@H](C)CC)nn3)CC2)n1	/	/	-10	-7	39%	-4%
CCOc1ccc(N2CC(NC(=O)C3CCCC3)CC2=O)cc1 (stereo not drawn)	-3%[59 µM]	2%	/	/	-6%	-12%
CCN(c1ccc(C)cc1C)S(=O)(=O)c1nnc(NC(=O)CC(C)C)s1	2%[59 µM]	-1%	/	/	31%	-5%
CSc1nc(-c2ccco2)nn1S(=O)(=O)c1ccc(C)cc1	40µM*	-7%	7	-1	3%	-12%
COc1ccc(-c2cc(-c3n[nH]c(=S)n3-c3cccc4ccccc34)[nH]n2)cc1	35µM*	?	-10	-8	?	?
O=C(NCCCn1ccnc1)/C(=C/c1ccc(Cl)cc1)NC(=O)c1ccccc1	3%	50µM*	-3	-14	16%	-31%
CCOC(=O)N1CCc2c(sc3c2c(=O)n(CCc2ccccc2)c(=O)n3Cc2ccc(C)cc2C)C1	-29%[59 µM]	-29%	/	/	26%	-7%
